In all, about 340,000 compounds went through this assay and about 1,700 (0.5%) were called active. This is one part of a sample in which actives are shown more often than they occur. A number with no mark means an inactive call.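 The calls were made as follows: active = compounds whose inhibition of the agonist-driven luminescence signal at 20 µM reaches about 50% (limit read from the data); inactive = the rest.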
Each compound was assayed against C-C chemokine receptor type 6 (Homo sapiens) (UniProt P51684) (assay: CCR6 receptor antagonists, primary screen, cell-based, CHO-K1, luminescence, beta-arrestin, uHTS (AID 493098;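 also: cells stimulated with CCL20 at 14 nM final; plate controls were DMSO with CCL20 for no effect and DMSO without agonist for full effect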)). Settings: CHO-K1 CCR6 PathHunter beta-arrestin, CCL20-stimulated, at 20 µM, hits give high values.
Sequence of C-C chemokine receptor type 6 (Homo sapiens) (P51684 whole entry, looked up): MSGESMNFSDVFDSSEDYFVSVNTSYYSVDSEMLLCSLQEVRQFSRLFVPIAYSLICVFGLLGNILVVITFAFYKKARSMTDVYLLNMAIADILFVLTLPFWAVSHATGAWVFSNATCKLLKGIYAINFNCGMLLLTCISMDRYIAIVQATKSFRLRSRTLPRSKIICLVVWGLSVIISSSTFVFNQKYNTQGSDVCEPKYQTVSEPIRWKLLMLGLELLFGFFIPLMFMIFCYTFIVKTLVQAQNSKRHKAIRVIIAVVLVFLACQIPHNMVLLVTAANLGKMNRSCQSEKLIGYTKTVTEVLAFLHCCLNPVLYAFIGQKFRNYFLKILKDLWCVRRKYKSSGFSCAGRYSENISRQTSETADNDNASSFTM
In the case of CC(=O)OC1C2(CC3N4C(=O)C5(CO)SSC4(CC31O)C(=O)N5C)OC(C)C(C)(C)C2=O (stereo not given), the inhibition is reported as 111% (active). COC(=O)[C@@H]1C(OC(=O)c2ccccc2)CC2CCC1N2C (stereo not given in full) showed an inhibition of 6.3%. With CCCOC(=O)C1C2c3ccccc3C(c3ccccc32)C1C(=O)O (stereo not given) the inhibition was -3.33%. CC(Cc1cccs1)NCc1ccc(Cl)cc1 (stereo not given) was tested, and the inhibition was 13.3%. With Cc1nn(-c2ccccc2)c(C)c1NC(=O)COC(=O)Cc1ccccc1 the inhibition was -2.94%.

From PubChem BioAssay AID493098 (Sanford-Burnham Center for Chemical Genomics, 2011)
